Source: PubChem
Vaccinia Venus = vaccinia inhibition (Venus reporter); 330,000 tested, 0.46% active; Vaccinia virus Venus reporter expression, fluorescence; Potency, µM (series often up to 36.5 µM), inactives show at the top dose activity change, negative = inhibition, hits mostly inhibitors; AID 720580; calls by dose curve; tested in A549 cells; also: potency is read from the fitted curve at half-maximal effect; % is scaled to controls: 0 for no effect and ±100 for the full control effect; nearly all actives have a fitted effect of over 30% in size
VACV mCherry inh = inhibitors of vaccinia virus infection (mCherry reporter signal). AID 720579. 310,000 tested, 0.63% active. Potency, µM (series often up to 36.5 µM), for inactives: at the highest dose activity change, negative = inhibition, most hits filed as inhibitors. Vaccinia virus mCherry reporter infection, fluorescence; calls by dose curve; tested in A549 cells; also: potency is read from the fitted curve at half-maximal effect; % is scaled to controls: 0 for no effect and ±100 for the full control effect; nearly all actives have a fitted effect of over 35% in size
Shiga inhibitor = Shiga toxin inhibition; inhibition, % at 38.7 µM; Vero cells, Shiga toxin protein synthesis inhibition reporter; 290,000 tested, 9.2% active; AID 2315; in the data active = inhibition mostly above about 28%, no sharp cut-off; inactive = mostly below about 43%; also: 0% is about no effect
MARV entry inh = Marburg virus entry inhibition. Marburg virus pseudotyped entry inhibition, cell reporter. Potency, µM (doses to about 37.8 µM), inactives show at the top dose activity change, negative = inhibition, usual class: inhibitors. 300,000 tested, 1.8% active; calls by dose curve; tested in HEK293 cells; also: potency is read from the fitted curve at half-maximal effect; % is scaled to controls: 0 for no effect and ±100 for the full control effect
CHX counter = counter-screen for Shiga toxin inhibitors: cycloheximide protein synthesis inhibition. 300,000 tested, 12% active. AID 2314. max response, %. cell reporter, cycloheximide protein synthesis inhibition counterscreen; in the data active = max response mostly above about 13%, no sharp cut-off; inactive = mostly below about 14%; also: read at 38.3 µM for the half of the compounds with a filed dose; 0% is about no effect
Lassa entry inh = inhibitors of Lassa virus binding or cell entry; 300,000 tested, 1.2% active; AID 540256; Potency, µM (titrated, usually from 37.9 µM), for inactives: at the top dose activity change, negative = inhibition, actives largely listed as inhibitors; Lassa virus pseudotype entry inhibition, cell reporter; calls by dose curve; tested in HEK293 cells; also: potency is read from the fitted curve at half-maximal effect; % is scaled to controls: 0 for no effect and ±100 for the full control effect; nearly all actives have a fitted effect of over 50% in size
The depositor's hits bear a star; i = inactive; ? = inconclusive; . = not tested or not shown; [ ] = remark or other dose. This is one part of a sample in which hits are shown more often than they occur.

SMILES	Vaccinia Venus	VACV mCherry inh	Shiga inhibitor	MARV entry inh	CHX counter	Lassa entry inh
C#CCN1C(=O)S/C(=C/c2cc(C)n(CC)c2C)C1=O	-14.9%	-6.5%	102.6*	?	73.7*	?
CC(C)c1nnc(NC(=O)c2cccs2)s1	-3.6%	i	70.4*	.	57.9*	.
COc1ccc(C2C(C(C)=O)=C(O)C(=O)N2c2ccc(O)cc2)cc1 (stereo not given)	-2.7%	i	-5.7	16.0%[46.1 µM]	-1.0	15.9%[46.1 µM]
COc1ccc(-c2nc(C=O)cs2)cc1	10.2%	5.7%	39.2*	21.9%[46.1 µM]	13.2*	?
Cc1ccc(Cl)cc1N1CCN(C(=O)c2ccc3c(c2)N(Cc2ccc(F)cc2)CCS3)CC1	-13.9%	-21.2%	.	2.4%[46.1 µM]	.	2.1%[46.1 µM]
CC(C)NC(=O)NC(=O)CSc1nnc(COc2ccccc2F)n1C(C)C1CC2CCC1C2 (stereo not given)	.	.	17.6	?	-2.4	18.3µM*
O=C(O)c1cccc(Cn2c(Cl)c(/C=N/NC(=O)c3ccc(O)cc3)sc2=O)c1	-12.8%	-5.4%	18.5	-6.5%[46.1 µM]	-1.8	-10.0%
Cc1ccc(OCc2cc(C(=O)N3CCN(C4CCCCC4)CC3)no2)cc1C	.	.	65.4*	.	52.2*	.
Cc1c(C(=O)Nc2ccc3c(c2)CCC3)cccc1[N+](=O)[O-]	-17.9%	-20.6%	125.3*	13.3%	95.5*	?
Cc1ccccc1N(CC(=O)NCc1ccco1)C(=O)CNS(=O)(=O)c1ccc(F)cc1	6.3%	-2.0%	1.0	-20.5%[46.1 µM]	-2.4	.
COc1cc(-c2oc3cc(O)ccc3c(=O)c2O)ccc1O	0.0%	?	.	.	.	.
CCN(CC)CC(=O)Nc1ccc2c(c1)Nc1ccccc1CC2	?	?	33.0*	?	21.1*	-14.2%
Cc1ccsc1C1Cc2c(C(=O)NCc3cccnc3)c(=O)cc(C)n2-c2ccccc2S1 (stereo not given)	11.6%	-1.9%	.	.	.	.
O=C(Nc1cccc([N+](=O)[O-])c1)Nc1cccc([N+](=O)[O-])c1	?	?	-5.3	?	7.1	?
O=C(COc1ccccc1-c1ccccc1)N/N=C/c1ccc2ccccc2c1	?	-29.4%	-1.5	?	-1.4	1.78µM*
CCOc1ccc(NC2=C(Cl)C(=O)N(Cc3ccccc3)C2=O)cc1	-5.2%	-12.3%	-8.9	-36.1%	-1.8	-12.5%
CCc1ccc2c(CN(C)Cc3ccccc3OC)cc(=O)oc2c1	-9.4%	-7.7%	55.6	?	19.1*	?
O=c1cc(-c2ccccc2)oc2cccc(O)c12	2.6%	-3.3%	.	.	.	.
O=C(O)c1cc(N(Cc2ccccc2O)Cc2ccccc2O)ccc1O	.	.	-1.9	.	12.2	.
COC(=O)CN1C(=O)[C@H]2[C@@H](c3ccc(C)o3)N3C(=O)CN(Cc4ccccn4)C(=O)[C@@]3(Cc3ccccc3)[C@H]2C1=O	-2.3%	-12.3%	-7.8	.	-3.5	.
Cc1ccccc1SCCNC(=O)c1ccccc1Br	-12.1%	-10.5%	98.8*	-16.4%[46.1 µM]	42.7*	?
CCOc1ccc(C(=O)Nc2ccccc2N2CCOCC2)cc1	-18.5%	.	-14.8	2.7%[46.1 µM]	-2.5	-11.3%
CCOC(=O)CSc1nc2ccc(N3CCOCC3)cc2c(=O)n1Cc1ccccc1	.	.	51.3	2.6%	18.2*	?
O=C(c1ccccc1)c1ccc2c(c1)OCCOCCOCCOCCO2	.	.	21.9	.	8.4	.
Cc1ccc(CN(CC(=O)NC2CCCC2)C(=O)CSc2nnc(COc3ccccc3)o2)cc1	.	.	8.3	-17.1%	-2.1	16.4%
SMILES	Vaccinia Venus	VACV mCherry inh	Shiga inhibitor	MARV entry inh	CHX counter	Lassa entry inh
O=C(Nc1ccc(O)c(-c2nc3ccccc3s2)c1)c1cccs1	-17.7%	-1.9%	8.7	-4.2%	0.2	3.4%
CC1(C)CC2(CCO1)N1CC3(C)CN2CC(C)(C1)C3=O (stereo not given)	-3.7%	-12.9%	.	25.2%	.	5.6%
Cc1ncc2c(c1CNC(=O)CN1CCCC1)CCN(C(=O)c1ccc(F)cc1F)C2	12.7%	-7.2%	.	.	.	.
O=C(COC(=O)c1ccccn1)c1ccc(Br)cc1	.	.	30.3	15.2%	17.8	7.0%
COc1cccc(NC(=S)NCCc2ccccn2)c1	.	.	39.3*	.	26.7*	.
COc1ccc(/C=N\NC(=O)COc2ccccc2Cl)cc1Cn1nc(C)cc1C	-10.0%	-14.7%	-12.6	-16.7%[46.1 µM]	-3.9	-24.3%
CCCS(=O)(=O)N1CCC(C(=O)NCc2ccc(F)cc2)CC1	-8.0%	-13.6%	10.4	21.5%	-3.6	5.6%
COc1ccc(NC2SC(=O)N(C)C2=O)cc1 (stereo not given)	.	.	49.4*	.	9.0	.
O=Cc1cc(-c2ccccc2)[nH]c1-c1ccccc1	-10.7%	i	.	9.3%[46.1 µM]	23.7*	21.0%[46.1 µM]
CC(=O)Nc1cccc(-c2nc3ccccc3o2)c1	.	.	40.1*	.	27.7*	.
CCc1ccc(S(=O)(=O)/N=C2\C=C(Nc3ccc(O)cc3)C(=O)c3ccccc32)cc1	3.98µM*	?	37.1	?	17.0*	4.47µM*
COc1ccc(CCN2CCC(CNC(=O)c3cnn(-c4ccc(C)cc4)c3C3CCN(C(=O)OC(C)(C)C)CC3)CC2)cc1	11.2µM*	?	.	.	.	?
O=c1c2ccccc2[nH]c(=S)n1CCc1ccccc1	-6.5%	-0.2%	69.1*	?	32.9*	?
Cc1nc(C)c(C(=O)N/N=C/c2cn(C)c3ccccc23)s1	-27.1%	?	-12.3	?	-5.1	2.0%
CC(=O)Nc1cccc(/C(C)=N/NC(=S)NC(C)C)c1	-19.3%	-8.4%	67.4*	-16.9%	28.3*	?
CCC(=O)NC(=S)Nc1cccc(NC(=O)c2ccco2)c1	6.2%	-2.4%	-9.1	2.6%[46.1 µM]	-0.1	-19.6%
COC(=O)c1ccccc1NC(=O)c1cc(=O)c2ccc(C)c(C)c2o1	4.6%	-2.1%	.	15.5%[46.1 µM]	.	7.9%[46.1 µM]
CCCS(=O)(=O)c1ncc(Cl)c(C(=O)Nc2sc3c(c2C(=O)NCC)CCCC3)n1	-22.6%	-20.9%	.	.	.	.
Cc1ccccc1S(=O)(=O)Nc1nc2ccccc2nc1N1CCc2ccccc2C1	-6.0%	-11.2%	93.2*	-21.7%	37.0*	9.5%
COc1ccc(CNC(=O)c2cc(-c3ccc(OC)cc3)on2)cc1	-5.0%	-9.1%	.	?	.	-1.2%[46.1 µM]
COc1cc(C(=O)Nc2ccc(S(=O)(=O)Nc3cnc4ccccc4n3)cc2)cc(OC)c1OC	.	.	-17.5	.	-0.9	.
Clc1nc2ccccc2cc1-c1nnn(-c2ccccc2)n1	-17.9%	i	58.7*	.	45.7*	.
CC1CN=C(Nc2ccc(F)c(Cl)c2)S1 (stereo not given)	2.5%	?	77.0*	-17.7%[46.1 µM]	14.7	5.3%[46.1 µM]
C/C(=N\NC(=O)c1cccs1)c1ccc2c(c1)OCO2	-1.6%	-8.1%	116.5*	?	64.1*	10.9%[46.1 µM]
CC(=O)c1cc(NC(=O)c2ccc(C)cc2)c(=O)oc1C	-3.4%	i	71.7*	?	28.0	26.5%
COc1ccccc1C(=O)N(CCC1CCCN1C)c1nc2ccccc2s1 (stereo not given)	-6.7%	2.7%	39.1	?	25.9*	?
